High-throughput results deposited in PubChem BioAssay by National Center for Advancing Translational Sciences (NCATS).
A selection: hits, their analogues and other compounds. The true share with any hit is near 22%.
Shiga toxin inh – A qHTS for Small Molecule Inhibitors of Shiga Toxin. Vero cells, Shiga toxin protein synthesis inhibition reporter. AID 2315, 2010. actives 9.2% (n = 290,000). inhibition, % at 38.7 µM; in the data active = inhibition mostly above about 28%, no sharp cut-off; inactive = mostly below about 43%
Pf growth 96h – Primary qHTS for delayed death inhibitors of the malarial parasite plastid, 96 hour incubation; P. falciparum luciferase reporter growth, 96 h; Potency, µM (doses to about 28.7 µM), actives largely listed as inhibitors; actives 6.9% (n = 320,000)
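Readout is luminescence from an integrated firefly luciferase in P. falciparum. Red cells, 2% hematocrit and 0.05% parasitemia final, were cultured with compound through two parasite generations (96 hours) at 37 C, 5% CO2.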
Cycloheximide cs – Cycloheximide Counterscreen for Small Molecule Inhibitors of Shiga Toxin; AID 2314, 2010; cell reporter, cycloheximide protein synthesis inhibition counterscreen; max response, %; actives 12% (n = 300,000); in the data active = max response mostly above about 13%, no sharp cut-off; inactive = mostly below about 14%; note: read at 38.3 µM for the half of the compounds with a filed dose
Pf growth 48h – Primary qHTS for delayed death inhibitors of the malarial parasite plastid, 48 hour incubation; P. falciparum luciferase growth in erythrocytes, 48 h; Potency, µM (highest dose often 28.7 µM), actives largely listed as inhibitors; actives 5.9% (n = 310,000)
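Read-out is firefly luciferase luminescence from an integrated reporter in P. falciparum, so falling signal marks reduced parasite growth. Infected erythrocytes were at 2% hematocrit and 0.1% parasitemia (final) in Albumax-supplemented RPMI 1640.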
LmPK inhibitor – qHTS Assay for Inhibitors of Leishmania Mexicana Pyruvate Kinase (LmPK) | Q27686 | Potency, µM (top dose mostly 57.5 µM), actives largely listed as inhibitors | actives 0.37% (n = 290,000) | purified LmPK, Kinase-Glo ATP luminescence, 1 h
Target sequence (Q27686 whole entry, looked up): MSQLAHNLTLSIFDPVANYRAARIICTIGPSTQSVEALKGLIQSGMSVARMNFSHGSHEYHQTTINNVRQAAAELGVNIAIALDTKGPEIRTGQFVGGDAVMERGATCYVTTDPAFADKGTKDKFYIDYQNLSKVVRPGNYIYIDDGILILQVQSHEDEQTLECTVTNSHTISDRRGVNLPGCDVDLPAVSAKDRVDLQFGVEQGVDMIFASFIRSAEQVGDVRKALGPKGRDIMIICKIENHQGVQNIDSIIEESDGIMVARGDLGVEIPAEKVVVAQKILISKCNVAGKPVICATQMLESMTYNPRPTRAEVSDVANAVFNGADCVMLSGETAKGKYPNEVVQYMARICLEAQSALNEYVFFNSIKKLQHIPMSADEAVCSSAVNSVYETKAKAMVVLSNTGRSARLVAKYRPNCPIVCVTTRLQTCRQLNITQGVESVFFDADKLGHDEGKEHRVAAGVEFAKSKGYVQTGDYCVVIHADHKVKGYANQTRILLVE
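Pyruvate kinase activity monitored as ATP production (luciferase luminescence). Conditions: 0.1 nM enzyme, 0.5 mM PEP, 0.1 mM ADP, 1 h, RT; normalized against uninhibited and no-enzyme wells.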
Numbers stand for hits; i = inactive; ? = inconclusive; nt = not tested or not shown; [ ] = remark or other dose. Unless noted, calls come from the whole dose curve; as a rule, active = well fitted inhibition curve with a large enough effect; inconclusive = small, poorly fitted or top-dose-only effect, or another doubt; inactive = no such curve, though single readings can be large or run the other way.

SMILES | Shiga toxin inh | Pf growth 96h | Cycloheximide cs | Pf growth 48h | LmPK inhibitor
Cc1nn(C)c(=O)c(N)c1-c1cc(-c2ccc(Cl)c(Cl)c2)n[nH]1 | i | i | i | i | i
CCCCOP(=O)(OCCCC)C(Nc1ccccc1)c1ccc2c(c1)OCO2 (stereo not drawn) | i | i | i | ? | i
CC1Sc2ccc(C(=O)Nc3ccccc3OC(F)F)cc2NC1=O (stereo not drawn) | nt | i | nt | i | nt
O=C(CSc1ccccc1[N+](=O)[O-])NC1CCS(=O)(=O)C1 (stereo not drawn) | i | ? | i | i | i
O=C(Nc1ccc(Br)cn1)c1ccc(Br)s1 | 107.9 | i | 61.7 | i | i
Cn1nnnc1SCC(=O)c1ccc2c(c1)OCCO2 | 97 | ? | 38 | i | i
Cc1ccc(C(=O)Nc2nc(-c3ccccn3)cs2)s1 | nt | ? | nt | 0.41µM | nt
CCCC/C=C/[C@H](c1ccccc1)[C@H](CO)Cc1ccccc1 | i | nt | i | nt | nt
NC(=O)c1sc2cc(C(F)(F)F)cnc2c1-c1ccccc1 | i | 8.3µM | i | ? | i
COc1ccccc1Cn1c(=S)[nH]c2cc(C(=O)NCC(OC)OC)ccc2c1=O | i | i | i | ? | i
O=C(NCCCN1CCOCC1)c1sc2cc([N+](=O)[O-])ccc2c1Cl | i | i[5.75 µM] | i | i | i
Cc1cc2nc3ccc(=[N+](C)C)cc-3sc2cc1N | 48 | 0.033µM | 36 | 0.037µM | 14µM
O=C(Nc1ccc(F)cc1F)c1cc(Cl)sc1Cl | i | i | 30 | nt | i
CCn1c(CCCNC(=O)c2ccc(F)cc2)nc2ccccc21 | i | i | i | i | i
C[C@H](NC(=O)c1nc[nH]c1C(=O)NCc1ccc(CNC(=O)OC(C)(C)C)cc1)c1ccccc1 | nt | ? | nt | 10µM | nt
Cc1cccc(N(Cc2cc3ccccc3[nH]c2=O)S(=O)(=O)c2ccccc2)c1 | i | 10µM | i | 15µM | i
O=C(NC12CC3CC(CC(C3)C1)C2)C1CCCN1C(=O)Nc1ccccc1 (stereo not drawn) | i | i | i | i | i
Cc1occc1C(=O)NNC(=O)c1ccccc1C(=O)O | 69 | i | 24 | i | i
O=C1c2cccc3c2[C@@H](CCC3)CN1[C@@H]1CN2CCC1CC2 | nt | i | nt | 12µM | nt
O=C(Nc1cnc2ccccc2c1)N1CCOCC1 | 64 | i | 42 | i | i
O=C(OCC(=O)N1CCc2ccccc21)c1cncc(Br)c1 | i | i | i | i | i
CC(=O)N1CCN(C(=O)c2cccc(S(=O)(=O)N3CCN(c4ccc(F)cc4)CC3)c2)CC1 | nt | i | nt | ? | nt
Cc1nc(Nc2c(Cl)cccc2Cl)sc1C(=O)Nc1ccccc1 | i | i | 19.0 | i | i
Cc1ccc(S(=O)(=O)NC(C(=O)Oc2cc3oc(=O)cc(C)c3cc2Cl)C(C)C)cc1 (stereo not drawn) | i | i | i | i | i
CN(Cc1ccccc1)C(=O)c1[nH]cnc1C(=O)N[C@@H](CCCCNC(=O)OC(C)(C)C)C(=O)OC(C)(C)C | i | 8.3µM | i | ? | i
SMILES | Shiga toxin inh | Pf growth 96h | Cycloheximide cs | Pf growth 48h | LmPK inhibitor
O=C(Nc1ccccc1)C1=C[C@@H](c2coc3ccccc3c2=O)C[C@@H](OCCCCO)O1 | i | ? | i | ? | i
Cc1[nH]c2ccccc2c1C(=O)CN1CCN(C/C=C/c2ccccc2)CC1 | i | ? | i | 8.28µM | i
COCCCNC(=S)NNC(=O)c1ccccc1Br | i | i[1.15 µM] | i | i | i
CCC(=O)NNc1nc2c(F)cc(F)cc2s1 | i | i | i | i | i
COCCSc1nc2sc3c(c2c(=O)n1-c1ccccc1)CCN(C)C3 | i | ? | i | nt | i
CCCC[C@@H]1CCCO[C@@](C(=O)NCC2CC2)(C(F)(F)F)C1 | i | nt | i | nt | nt
O=C(CC1C(=O)NCCN1Cc1cccc(Oc2ccccc2)c1)NCCCn1cccn1 (stereo not drawn) | i | 10µM | i | i | i
CC(C)N(CCCNC(=O)Cn1c(=O)c2cccn2c2ccccc21)Cc1ccccc1 | i | ? | i | i | i
O=P(O)(c1ccccc1)c1ccccc1O | i | 12µM | i | i | i
Cc1nc(N)sc1C(=O)Nc1ccccc1 | 67.8 | ? | 35.5 | i | ?
Cc1cc(C)c(C(=O)N2CCC(N3CCC(C(=O)NC(C)C)CC3)CC2)o1 | i | 12µM | i | ? | i
FC(F)(F)c1cccc(Cn2nnnc2-c2ccc(Cl)cc2)c1 | i | 8.28µM | i | ? | i
N/C(=N\OC(=O)CC1CCCCC1)c1ccc(Br)cc1 | i | ? | i | i | i
O=C(Nc1ccccc1F)c1cc(Cl)sc1Cl | 72 | i | 31 | nt | i
COc1ccc(/C(N)=N/OC(=O)CCC2CCCC2)cc1OC | 58 | ? | 23 | i | i
COc1ccc(CNC(=O)c2ccc3c(c2)NC(=O)C(C)S3)cc1 (stereo not drawn) | 37.0 | i | 21.1 | i | i
Cc1ccc([N+](=O)[O-])c(OCc2ncc(Cl)n2C)c1 | 72 | i | 39 | i | i
N#CCCN(C(=O)COC(=O)C12CC3CC(CC(O)(C3)C1)C2)c1ccc(F)cc1 | nt | i | nt | i | nt
O=C(NC1CC1)C1CCN(C2CCN(C(=O)/C=C/c3ccc(F)cc3)CC2)CC1 | i | i | i | i | i
CC(NC(=O)c1cc2cc(F)ccc2[nH]1)c1ccccc1 (stereo not drawn) | i | ? | i | i[0.00184 µM] | i
CC1=C(CC(=O)c2ccc(Cl)cc2)C(=O)c2ccccc2C1=O | 61 | ? | 27 | 0.17µM | i
CCCS(=O)(=O)N1CCc2ccc(NC(=O)C3CCCO3)cc2C1 (stereo not drawn) | i | i | i | ? | i
O=C1C=CC(=O)N1N(c1ccccc1)c1ccccc1 | i | i | i | i | ?
O=C(CCN1C(=O)C2CC=CCC2C1=O)Nc1ccc(S(=O)(=O)N2CCCCC2)cc1 (stereo not drawn) | nt | i | nt | ? | nt
Cc1ccc(NC(=O)CC2NCCNC2=O)cc1 (stereo not drawn) | i | i | 10.5 | i | i
SMILES | Shiga toxin inh | Pf growth 96h | Cycloheximide cs | Pf growth 48h | LmPK inhibitor
O=C(NCc1cccnc1)c1cccn2c(=O)c3sccc3nc12 | i | i | i | i | i
Cc1ccc(C)c(Cn2nnc3c(=O)[nH]c(C4CCN(S(=O)(=O)c5ccc(S(=O)(=O)NC6CC6)cc5)CC4)nc32)c1 | i | i | i | 2.6µM | i
O=C(CC1CCCC1)Nc1ccc(Br)cc1 | 76 | i | 32 | i | i
CN1C(=O)N(C)C2(c3ccccc3)Nn3c(s/c(=C/c4ccccc4F)c3=O)=NC12c1ccccc1 (stereo not drawn) | i | nt | i | i | i
CC(CC(=O)N(CCC1=CCCCC1)c1c(N)n(Cc2ccccc2)c(=O)[nH]c1=O)c1ccccc1 (stereo not drawn) | nt | i | nt | i | nt
O=C(COC(=O)c1ccc(S(=O)(=O)Nc2ccccc2)cc1)NCCC1=CCCCC1 | i | i | i | i | i
